# Test results from PubChem BioAssay.
# Active and inactive are the calls of the source.
# Legend:
# [1] = E. coli DRC41 culture turbidity changes, primary screen, E. coli filamentation inducer project, strain DRC41, OD650, 48 h (AID 1152);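 note: E. coli MC1000 strain DRC41 lacking acrAB efflux pump and sulA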; details: E. coli DRC41 (acrAB sulA), higher = more signal, called active from +8 up or from −8 down
# [2] = small-molecule binders of probe aLefty1, primary screen, biochemical, small-molecule microarray, 635/667 nm fluorescence (AID 1153); details: higher = more signal;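 note: score merges spot fluorescence with signal-to-noise ratio from the scanned slide images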
# [3] = PSAC antagonists in infected red cells, primary screen, cell-based, P. falciparum Indochina, OD700, 1 h (AID 1154); details: P. falciparum Indochina infected RBC osmotic lysis, higher = more signal, called active from +8 up or from −8 down
# [4] = PSAC antagonists in infected red cells, primary screen, cell-based, P. falciparum Indochina, OD700, 2 h (AID 1155);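 note: lysis reports solute entry through the parasite surface anion channel PSAC; channel blockers reduce lysis of infected cells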; details: P. falciparum Indochina infected erythrocytes, osmotic lysis OD700; higher = more signal, called active from +8 up or from −8 down
# [5] = osmotic lysis modulators in infected erythrocytes, primary screen, PSAC antagonist project, cell-based, P. falciparum Indochina, OD700, 3 h (AID 1156); details: higher = more signal, called active from +8 up or from −8 down
# [6] = PSAC antagonists in infected red cells, primary screen, cell-based, P. falciparum Indochina, OD700, 18 h (AID 1157); details: P. falciparum Indochina infected erythrocytes, osmotic lysis OD700, 18 h; higher = more signal, called active from +8 up or from −8 down
# [7] = modulators of S6 phosphorylation in cells, primary screen, cell-based, A549, cytoblot, luminescence, serum-stimulated (AID 1158); details: A549 phospho-S6 cytoblot, 5 h, higher = more signal;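 note: serum-stimulated A549 lung adenocarcinoma cells; signal is phosphorylated S6 detected by cytoblot immunostaining with HRP secondary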
# [8] = target: NADPH oxidase 2 (Homo sapiens) (UniProt P04839); test: NOX2-dependent H2O2 signal modulators, primary screen, NOX inhibitor project, cell-based, HEK293-NOX2, PMA-stimulated, Amplex Red fluorescence (AID 1159); details: 45 min, higher = more signal, called active from +8 up or from −8 down; note: test concentration not given here
# [9] = target: NADPH oxidase 4 (Homo sapiens) (UniProt Q9NPH5); test: NOX4-dependent H2O2 signal modulators, primary screen, NOX inhibitor project, cell-based, HEK293-NOX4, tetracycline-induced, Amplex Red fluorescence (AID 1160); details: 45 min, higher = more signal, called active from +8 up or from −8 down
# [10] = target: NADPH oxidase 5 (Homo sapiens) (UniProt Q96PH1); test: NOX5-dependent H2O2 signal modulators, primary screen, NOX inhibitor project, cell-based, HEK293-NOX5, Amplex Red fluorescence (AID 1161); details: HEK293-NOX5, ionomycin, 45 min, higher = more signal
# [11] = A549 cell viability effects, profiling panel, calcein-AM fluorescence, 48 h, basal (AID 1162); details: higher = more signal; note: test concentration not given here
# [12] = adipocyte viability effects, profiling panel, cell-based, 3T3-L1 adipocytes, calcein-AM fluorescence, 48 h, basal (AID 1163); details: 3T3-L1 adipocytes viability, higher = more signal; note: test concentration not given here
# [13] = HepG2 cell viability effects, profiling panel, calcein-AM fluorescence, 48 h, basal (AID 1164); details: higher = more signal; note: test concentration not given here
# [14] = MM1S cell viability effects, profiling panel, calcein-AM fluorescence, 48 h, basal (AID 1165); details: higher = more signal;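 note: viability of MM1S multiple myeloma cells under basal unstimulated conditions; test concentration not given here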
# [15] = basal RPMI8226 viability, no added stimulus, profiling panel, cell-based, calcein-AM fluorescence, 48 h, PK04 Diversity Set (AID 1166); details: RPMI8226 myeloma viability, higher = more signal;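 note: cells grown under basal conditions without added stimulus; test concentration not given here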
# [16] = basal HepG2 mitochondrial membrane potential changes, profiling panel, cell-based, JC-1 fluorescence, 24 h, 100 nL compound (AID 1167); details: higher = more signal; note: test concentration not given here
# [17] = basal 3T3-L1 adipocyte mitochondrial potential changes, profiling panel, cell-based, JC-1 fluorescence, 3T3-L1 adipocytes, 24 h, 100 nL compound (AID 1168); details: JC-1 mitochondrial fluorescence, higher = more signal, called active from +8 up or from −8 down; note: test concentration not given here
# [18] = basal RPMI8226 mitochondrial membrane potential changes, profiling panel, cell-based, JC-1 fluorescence, 24 h, 100 nL compound (AID 1169); details: RPMI8226 myeloma, JC-1 mitochondrial potential fluorescence, higher = more signal; note: test concentration not given here
# [19] = basal MM1S mitochondrial membrane potential changes, profiling panel, cell-based, JC-1 fluorescence, 24 h, 100 nL compound (AID 1170); details: higher = more signal; note: test concentration not given here
# [20] = A549 lung cancer cell viability effects, profiling panel, resazurin fluorescence, 24 h, PK04 Diversity Set (AID 1171); details: higher = more signal, called active from +8 up or from −8 down; note: test concentration not given here
# NADPH oxidase 2 (Homo sapiens), sequence (P04839 whole entry, looked up): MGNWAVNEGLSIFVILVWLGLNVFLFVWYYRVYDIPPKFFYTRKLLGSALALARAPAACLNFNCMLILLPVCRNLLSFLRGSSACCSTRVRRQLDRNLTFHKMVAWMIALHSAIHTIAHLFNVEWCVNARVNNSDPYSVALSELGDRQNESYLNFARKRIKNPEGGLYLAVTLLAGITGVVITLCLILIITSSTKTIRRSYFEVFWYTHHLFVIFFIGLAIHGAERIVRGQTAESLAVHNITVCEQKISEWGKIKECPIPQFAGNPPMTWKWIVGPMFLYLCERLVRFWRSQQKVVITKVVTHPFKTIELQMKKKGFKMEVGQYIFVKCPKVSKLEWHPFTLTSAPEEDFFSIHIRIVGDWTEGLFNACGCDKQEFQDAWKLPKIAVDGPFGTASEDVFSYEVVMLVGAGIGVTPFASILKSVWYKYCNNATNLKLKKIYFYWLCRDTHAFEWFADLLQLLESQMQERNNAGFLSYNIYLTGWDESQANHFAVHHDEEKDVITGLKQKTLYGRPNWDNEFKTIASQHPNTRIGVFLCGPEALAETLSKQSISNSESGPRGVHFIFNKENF
# NADPH oxidase 5 (Homo sapiens), sequence (Q96PH1 whole entry, looked up): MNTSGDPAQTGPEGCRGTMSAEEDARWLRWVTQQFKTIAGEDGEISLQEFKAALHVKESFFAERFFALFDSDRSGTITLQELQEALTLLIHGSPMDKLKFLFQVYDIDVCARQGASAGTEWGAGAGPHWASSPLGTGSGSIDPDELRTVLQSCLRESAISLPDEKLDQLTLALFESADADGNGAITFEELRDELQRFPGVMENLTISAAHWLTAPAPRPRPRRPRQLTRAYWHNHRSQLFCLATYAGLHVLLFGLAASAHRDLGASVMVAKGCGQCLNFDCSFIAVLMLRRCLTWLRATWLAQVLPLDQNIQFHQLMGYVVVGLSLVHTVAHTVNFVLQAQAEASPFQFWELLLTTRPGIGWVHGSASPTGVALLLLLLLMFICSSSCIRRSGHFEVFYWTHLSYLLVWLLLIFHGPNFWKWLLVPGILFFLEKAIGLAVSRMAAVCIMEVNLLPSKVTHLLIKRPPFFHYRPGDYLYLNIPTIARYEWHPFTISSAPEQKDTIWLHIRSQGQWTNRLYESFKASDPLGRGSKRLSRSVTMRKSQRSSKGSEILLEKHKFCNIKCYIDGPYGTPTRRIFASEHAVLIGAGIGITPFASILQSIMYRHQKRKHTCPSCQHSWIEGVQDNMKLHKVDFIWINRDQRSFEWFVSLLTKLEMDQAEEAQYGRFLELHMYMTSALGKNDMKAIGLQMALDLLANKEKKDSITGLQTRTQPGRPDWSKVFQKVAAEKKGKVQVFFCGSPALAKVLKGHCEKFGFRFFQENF
# NADPH oxidase 4 (Homo sapiens), sequence (Q9NPH5 whole entry, looked up): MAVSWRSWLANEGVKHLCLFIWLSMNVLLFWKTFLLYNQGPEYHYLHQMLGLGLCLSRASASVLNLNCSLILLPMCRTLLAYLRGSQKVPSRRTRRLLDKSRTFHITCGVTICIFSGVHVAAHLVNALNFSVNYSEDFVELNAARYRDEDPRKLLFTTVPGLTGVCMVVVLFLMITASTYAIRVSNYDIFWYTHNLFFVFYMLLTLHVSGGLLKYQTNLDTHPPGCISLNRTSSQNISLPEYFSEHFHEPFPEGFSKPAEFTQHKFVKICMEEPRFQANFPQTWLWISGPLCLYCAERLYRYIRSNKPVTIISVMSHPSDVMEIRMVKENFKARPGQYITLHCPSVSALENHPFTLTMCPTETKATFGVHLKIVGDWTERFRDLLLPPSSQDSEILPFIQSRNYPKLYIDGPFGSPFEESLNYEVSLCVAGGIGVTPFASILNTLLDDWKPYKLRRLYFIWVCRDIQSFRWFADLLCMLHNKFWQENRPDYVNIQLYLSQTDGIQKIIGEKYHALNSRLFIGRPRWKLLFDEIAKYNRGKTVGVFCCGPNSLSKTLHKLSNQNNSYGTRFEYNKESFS
SMILES,z-score [1],composite z-score [2],z-score [3],z-score [4],z-score [5],z-score [6],z-score [7],z-score [8],z-score [9],z-score [10],z-score [11],z-score [12],z-score [13],z-score [14],z-score [15],z-score [16],z-score [17],z-score [18],z-score [19],z-score [20]
COC(=O)c1c(CC[C@@H](CO)NC(=O)N[C@H](Cn2cc(-c3ccccc3C)nn2)C(C)C)oc(C(C)=O)c1C(=O)OC,0.206 (inactive),-0.112,0.791 (inactive),-0.0484 (inactive),1.56 (inactive),-0.52 (inactive),1.29,-3.2 (inactive),-2.16 (inactive),-1.77,-0.657,1.55,0.308,-0.759,-0.607,-0.24,0.37 (inactive),-0.353,-1.27,-1.26 (inactive)
COCCOC(=O)N1C(=O)[C@@]2(c3cc(C#CC4=CCCCC4)ccc31)[C@H](C(=O)N1CCN(c3ncccn3)CC1)[C@H]1C(=O)O[C@H](c3ccccc3)[C@H](c3ccccc3)N1[C@@H]2c1ccc(O)cc1,-0.386 (inactive),0.315,1.65 (inactive),1.5 (inactive),0.116 (inactive),0.824 (inactive),1.13,1.11 (inactive),0.482 (inactive),1.2,0.463,0.218,1.15,0.269,-0.802,-1.16,0.207 (inactive),-0.31,-1.3,-0.869 (inactive)
CN1C2C=C(CCCO)C(C3C(=O)N(C(N)=O)C(=O)C32)C1c1cccs1 (stereo not given),-0.214 (inactive),-0.101,1.12 (inactive),0.273 (inactive),0.13 (inactive),0.431 (inactive),-0.633,0.824 (inactive),-0.845 (inactive),0.259,-0.452,-0.086,-0.099,-0.542,0.204,-0.742,-1 (inactive),1.17,-0.0274,-0.268 (inactive)
COC(=O)[C@]1(CCS(=O)(=O)c2ccccc2)N=C(c2ccc(OCCCO)cc2)O[C@@H]1c1ccccc1CN=[N+]=[N-],-2.11 (inactive),0.15,30.4 (active),28 (active),1.82 (inactive),5.19 (inactive),-0.505,-5.83 (inactive),-1.31 (inactive),-3.08,-2.82,0.65,-2.94,-3.4,-3.15,-1.05,-1.02 (inactive),-1.08,-1.88,-4.11 (inactive)
COc1ccc(NN2C(C(O)c3ccco3)C=CC3C(=O)N(C4CCCCC4)C(=O)C32)cc1 (stereo not given),-0.636 (inactive),0.364,2.54 (inactive),0.143 (inactive),0.546 (inactive),0.0933 (inactive),-0.686,-0.19 (inactive),-0.842 (inactive),-1.1,-0.181,-0.637,1.37,0.739,-0.023,0.526,-1.23 (inactive),0.23,-1.23,0.405 (inactive)
COc1ccc(NC(=O)O[C@H]2[C@H](OC(=O)Nc3ccc4c(c3)OCO4)[C@@H](OC(=O)Nc3ccc4c(c3)OCO4)[C@@H](OC)O[C@@H]2CO)cc1,0.898 (inactive),0.33,5.81 (inactive),1.13 (inactive),0.081 (inactive),0.521 (inactive),-0.182,-3.33 (inactive),-0.666 (inactive),-2.16,-1.11,-0.0868,-1.67,-1.44,-0.7,0.818,0.533 (inactive),-0.628,-0.786,0.441 (inactive)
O=C1O[C@@H](c2ccccc2)[C@@H](c2ccccc2)N2[C@@H](c3ccc(O)cc3)[C@]3(C(=O)Nc4ccc(C#CCCO)cc43)[C@@H](C(=O)NC[C@H](O)c3ccccc3)[C@H]12,0.646 (inactive),0.279,2.75 (inactive),0.31 (inactive),0.283 (inactive),0.0695 (inactive),-0.318,-0.247 (inactive),-0.718 (inactive),-0.159,0.479,0.269,0.333,-0.121,0.671,-1.93,-1.16 (inactive),0.198,-0.667,0.588 (inactive)
COC(=O)Cn1c(C(=O)N2CCCC2)cc2c1C[C@H]1CN(C(=O)c3ccccc3)[C@@](Cc3ccc(F)cc3)(C(=O)OC)[C@@H]21,-0.246 (inactive),-0.041,1.32 (inactive),-0.428 (inactive),-0.865 (inactive),-1.71 (inactive),3.59,0.215 (inactive),1.31 (inactive),-1.46,1.13,0.0791,0.476,-0.297,0.63,0.669,-1.47 (inactive),-0.135,-1.68,-0.581 (inactive)
O=C1O[C@H](c2ccccc2)[C@H](c2ccccc2)N2[C@H]1[C@@H](C(=O)O)[C@]1(C(=O)Nc3ccccc31)[C@H]2c1ccc(O)cc1,-0.611 (inactive),-0.0501,1.26 (inactive),0.789 (inactive),-0.236 (inactive),0.678 (inactive),0.374,-0.295 (inactive),-0.697 (inactive),1.31,0.29,-0.268,-0.733,0.0137,0.605,-1.33,-1.43 (inactive),0.73,0.0818,0.769 (inactive)
COCC(=C=CC[C@H](O)c1cccc(OCCO)c1)C[C@H](O)c1ccccn1,0.941 (inactive),-0.198,8.86 (active),1.16 (inactive),1.49 (inactive),0.674 (inactive),0.789,-0.142 (inactive),0.154 (inactive),-0.772,1.39,0.101,1.25,0.0467,0.461,0.843,1.49 (inactive),0.237,-0.664,1.22 (inactive)
O=C(CS)NCCCCCCNC(=O)[C@H]1C[C@H]2C(=O)N[C@@H](Cc3ccccc3)C(=O)N2[C@H]1c1cccc(OCCO)c1,-0.405 (inactive),0.269,6 (inactive),0.988 (inactive),-0.228 (inactive),0.351 (inactive),0.882,1.76 (inactive),0.441 (inactive),-0.135,0.0757,-0.154,0.77,0.306,0.895,-0.394,0.0403 (inactive),-0.309,-1.12,0.311 (inactive)
COCCOC(=O)N1C(=O)[C@@]2(c3cc(C#CC4(O)CCCCCC4)ccc31)[C@H](C(N)=O)[C@H]1C(=O)O[C@H](c3ccccc3)[C@H](c3ccccc3)N1[C@@H]2c1ccccc1OCCO,0.127 (inactive),-1.03,4.94 (inactive),2.11 (inactive),3.54 (inactive),1.62 (inactive),0.563,2.63 (inactive),0.164 (inactive),0.38,-1.86,0.73,-4.88,-3.42,-4.59,-2.32,1.57 (inactive),-1.17,-1.7,-2.63 (inactive)
C=C[C@H](COC(C)=O)NS(=O)(=O)c1ccc(Br)cc1,0.348 (inactive),0.0056,0.174 (inactive),-0.191 (inactive),-0.3 (inactive),0.252 (inactive),0.16,1.96 (inactive),-0.0653 (inactive),0.0573,0.0955,-0.569,1.05,0.661,0.402,0.549,0.0685 (inactive),-0.616,0.651,-0.201 (inactive)
CN(C)CCCNC(=O)[C@@]1(C)c2ccccc2C(=O)N(Cc2cc(C(F)(F)F)cc(C(F)(F)F)c2)[C@H]1c1ccc(CO)cc1,-1.2 (inactive),-0.147,2.37 (inactive),-0.0111 (inactive),2.17 (inactive),0.327 (inactive),0.16,0.0342 (inactive),-1.35 (inactive),-2.64,-0.434,0.157,0.221,-0.309,-2.36,1.31,-0.36 (inactive),-0.0152,-0.279,-0.832 (inactive)
CCCC[C@@H]1C[C@H]1[C@@H](NC(=O)c1ccccc1)c1ccc(Cl)cc1,-2.41 (inactive),0.233,1.72 (inactive),0.589 (inactive),-0.573 (inactive),0.839 (inactive),-0.584,-0.093 (inactive),-0.505 (inactive),1.86,-1.35,-0.847,-1.17,-1.23,-1.45,0.229,-1.6 (inactive),-0.852,-1.19,2.09 (inactive)
COCCCNC(=O)[C@@H]1c2ccccc2C(=O)N(Cc2ccccc2C(F)(F)F)[C@H]1c1ccc(CO)cc1,0.938 (inactive),-0.198,1.14 (inactive),0.165 (inactive),0.0034 (inactive),-0.0633 (inactive),0.0987,-0.214 (inactive),0.732 (inactive),0.498,2.1,1.29,1,0.7,0.237,2.55,-0.0216 (inactive),-0.213,0.872,1.8 (inactive)
CCOC(=O)[C@@H]1[C@@H]2C(=O)N(CC)C(=O)[C@@H]2C[C@@H]1Sc1ccccc1,-0.785 (inactive),-0.247,1.44 (inactive),1.16 (inactive),-0.245 (inactive),0.905 (inactive),-0.502,-2.32 (inactive),-4.05 (inactive),-0.796,-0.992,-1.04,-0.971,-0.223,-0.0967,-0.644,0.186 (inactive),-0.28,-1.29,1.06 (inactive)
